Common to all, as to assay: DAPPL (digital affinity profiling via proximity ligation, sequencing); 10 mM Tris-HCl pH 7.5, 50 mM NaCl, 1 mM DTT, 4% glycerol, room temperature, 30 min; GST-TFs on glutathione beads, 16-mer random dsDNA library, 0.1% formaldehyde crosslink after washing; high values mean tight binding
Holding throughout (settings): protein: recombinant; tags: N-terminal GST; dsDNA, one strand shown

Experiment [1] addresses SPI1 (Homo sapiens, UniProt P17947 1-270). The gist of the method:
(§1)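 Yeast served to express human transcription factors as GST fusions, which were then captured on glutathione beads and labelled with DNA barcodes. Pooled with a tag-only sample, they were incubated with 200 nmole of a 16-mer random double-stranded DNA library for 30 min at room temperature in Tris/NaCl/DTT/glycerol buffer, washed, crosslinked with 0.1% formaldehyde, ligated by proximity, amplified by PCR and sequenced. Dividing each hexamer's read frequency for a factor by its frequency for the tag-only sample gives the binding signal.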

Experiment [2] deals with T1, ETV3L (Homo sapiens, UniProt Q6ZN32 1-361).
T1 sequence: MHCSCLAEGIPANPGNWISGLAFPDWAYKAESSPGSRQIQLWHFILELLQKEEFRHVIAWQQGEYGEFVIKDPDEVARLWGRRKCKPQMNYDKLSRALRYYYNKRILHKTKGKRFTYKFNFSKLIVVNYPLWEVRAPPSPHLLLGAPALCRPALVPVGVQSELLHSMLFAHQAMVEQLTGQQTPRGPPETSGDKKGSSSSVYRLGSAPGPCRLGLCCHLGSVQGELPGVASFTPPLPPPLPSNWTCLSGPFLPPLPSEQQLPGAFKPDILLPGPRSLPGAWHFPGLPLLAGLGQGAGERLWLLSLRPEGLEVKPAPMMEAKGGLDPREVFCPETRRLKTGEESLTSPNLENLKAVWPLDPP
The gist of the method: as §1

Experiment [3] has as its target T2, ETS2 (Homo sapiens, UniProt P15036 1-469).
T2 sequence: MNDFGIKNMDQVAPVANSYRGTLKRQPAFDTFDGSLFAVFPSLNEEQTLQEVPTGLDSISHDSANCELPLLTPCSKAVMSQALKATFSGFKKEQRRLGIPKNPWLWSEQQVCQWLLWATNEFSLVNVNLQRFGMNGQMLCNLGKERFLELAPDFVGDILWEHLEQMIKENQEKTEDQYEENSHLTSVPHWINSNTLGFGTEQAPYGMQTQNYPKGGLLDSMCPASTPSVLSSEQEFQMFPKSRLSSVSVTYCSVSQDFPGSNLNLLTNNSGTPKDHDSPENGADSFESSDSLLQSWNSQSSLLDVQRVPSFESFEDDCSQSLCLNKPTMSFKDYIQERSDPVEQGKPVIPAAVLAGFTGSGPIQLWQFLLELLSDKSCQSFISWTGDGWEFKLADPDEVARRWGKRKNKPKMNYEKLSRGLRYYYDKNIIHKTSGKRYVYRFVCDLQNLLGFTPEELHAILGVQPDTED
The gist of the method:
as §1

Experiment [4] addresses ETV1 (Homo sapiens, UniProt P50549 1-477). The gist of the method: as §1
The target of experiment [5] is T3, EHF (Homo sapiens, UniProt Q9NZC4 1-300).
T3 sequence: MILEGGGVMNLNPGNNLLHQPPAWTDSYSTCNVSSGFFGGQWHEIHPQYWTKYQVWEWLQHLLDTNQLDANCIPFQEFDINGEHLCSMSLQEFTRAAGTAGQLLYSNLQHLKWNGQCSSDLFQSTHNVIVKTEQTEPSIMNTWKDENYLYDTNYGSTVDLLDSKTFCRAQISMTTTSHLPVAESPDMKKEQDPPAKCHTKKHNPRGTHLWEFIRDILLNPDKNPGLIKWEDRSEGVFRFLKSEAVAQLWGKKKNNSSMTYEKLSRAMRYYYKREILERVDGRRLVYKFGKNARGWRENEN
The gist of the method: as §1

The target in experiment [6] is T4, ERF (Homo sapiens, UniProt P50548 1-548).
T4 sequence: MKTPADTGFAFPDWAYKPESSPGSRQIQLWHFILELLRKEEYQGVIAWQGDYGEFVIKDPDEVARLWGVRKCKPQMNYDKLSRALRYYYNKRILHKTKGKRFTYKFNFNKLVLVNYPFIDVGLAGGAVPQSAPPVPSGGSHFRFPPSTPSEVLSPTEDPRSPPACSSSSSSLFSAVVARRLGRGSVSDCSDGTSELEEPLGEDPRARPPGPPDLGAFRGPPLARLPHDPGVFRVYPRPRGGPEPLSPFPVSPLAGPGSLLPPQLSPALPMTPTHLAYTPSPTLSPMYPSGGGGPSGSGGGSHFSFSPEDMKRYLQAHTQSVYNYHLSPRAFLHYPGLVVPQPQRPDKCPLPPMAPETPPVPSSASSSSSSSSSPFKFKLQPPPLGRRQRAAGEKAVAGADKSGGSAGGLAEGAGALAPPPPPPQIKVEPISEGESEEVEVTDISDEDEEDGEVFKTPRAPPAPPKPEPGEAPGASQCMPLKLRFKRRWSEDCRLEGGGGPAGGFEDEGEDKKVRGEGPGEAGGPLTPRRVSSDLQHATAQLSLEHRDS
The gist of the method:
as §1

Experiment [7] has as its target T5, ERG (Homo sapiens, UniProt P11308 1-479).
T5 sequence: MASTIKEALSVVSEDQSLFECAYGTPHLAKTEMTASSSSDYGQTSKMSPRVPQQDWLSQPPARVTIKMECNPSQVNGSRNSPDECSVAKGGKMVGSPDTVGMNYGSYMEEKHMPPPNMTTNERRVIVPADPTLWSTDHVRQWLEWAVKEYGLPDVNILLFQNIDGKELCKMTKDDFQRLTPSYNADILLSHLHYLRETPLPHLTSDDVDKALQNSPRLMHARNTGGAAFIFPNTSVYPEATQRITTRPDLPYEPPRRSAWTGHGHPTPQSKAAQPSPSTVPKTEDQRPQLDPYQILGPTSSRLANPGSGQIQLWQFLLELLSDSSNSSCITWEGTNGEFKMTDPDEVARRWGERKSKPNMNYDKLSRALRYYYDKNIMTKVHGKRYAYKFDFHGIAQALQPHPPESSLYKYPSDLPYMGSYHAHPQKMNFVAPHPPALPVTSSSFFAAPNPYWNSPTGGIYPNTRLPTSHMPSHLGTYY
The gist of the method:
as §1

The target of experiment [8] is SPIB (Homo sapiens, UniProt Q01892 1-262). The gist of the method:
as §1

Experiment [9] has as its target T6, ETV7 (Homo sapiens, UniProt Q9Y603 1-341).
T6 sequence: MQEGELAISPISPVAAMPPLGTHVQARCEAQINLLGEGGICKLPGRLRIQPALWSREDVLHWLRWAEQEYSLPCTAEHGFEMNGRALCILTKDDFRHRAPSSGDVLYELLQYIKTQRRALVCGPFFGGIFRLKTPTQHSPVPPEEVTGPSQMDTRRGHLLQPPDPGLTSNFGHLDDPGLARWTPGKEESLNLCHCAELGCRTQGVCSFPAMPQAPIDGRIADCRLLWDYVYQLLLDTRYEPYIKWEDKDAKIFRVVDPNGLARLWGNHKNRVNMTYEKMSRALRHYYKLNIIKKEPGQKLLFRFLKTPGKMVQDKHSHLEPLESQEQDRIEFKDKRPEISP
The gist of the method:
as §1

In experiment [10] the target is T7, ETV3 (Homo sapiens, UniProt P41162-2 1-143).
T7 sequence: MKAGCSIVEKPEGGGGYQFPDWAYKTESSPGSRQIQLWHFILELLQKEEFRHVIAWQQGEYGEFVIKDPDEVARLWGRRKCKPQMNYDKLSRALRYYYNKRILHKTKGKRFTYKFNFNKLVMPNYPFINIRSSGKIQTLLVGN
The gist of the method:
as §1

The target in experiment [11] is T8, GABPA (Homo sapiens, UniProt Q06546 1-454).
T8 sequence: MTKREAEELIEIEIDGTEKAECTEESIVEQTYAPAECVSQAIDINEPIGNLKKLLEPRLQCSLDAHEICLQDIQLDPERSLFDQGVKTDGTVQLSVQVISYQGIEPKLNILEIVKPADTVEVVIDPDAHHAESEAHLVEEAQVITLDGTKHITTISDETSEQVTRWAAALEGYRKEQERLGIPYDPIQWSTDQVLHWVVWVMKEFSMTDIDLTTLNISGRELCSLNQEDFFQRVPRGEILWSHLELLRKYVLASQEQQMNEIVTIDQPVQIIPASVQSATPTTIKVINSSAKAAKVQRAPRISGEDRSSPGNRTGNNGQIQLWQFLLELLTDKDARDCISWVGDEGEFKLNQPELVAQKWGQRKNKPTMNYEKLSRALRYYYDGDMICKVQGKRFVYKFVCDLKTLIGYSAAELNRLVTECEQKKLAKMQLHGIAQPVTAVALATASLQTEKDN
The gist of the method: as §1

For experiment [12], the target named is T9, ELF5 (Homo sapiens, UniProt Q9UKW6-2 1-255).
T9 sequence: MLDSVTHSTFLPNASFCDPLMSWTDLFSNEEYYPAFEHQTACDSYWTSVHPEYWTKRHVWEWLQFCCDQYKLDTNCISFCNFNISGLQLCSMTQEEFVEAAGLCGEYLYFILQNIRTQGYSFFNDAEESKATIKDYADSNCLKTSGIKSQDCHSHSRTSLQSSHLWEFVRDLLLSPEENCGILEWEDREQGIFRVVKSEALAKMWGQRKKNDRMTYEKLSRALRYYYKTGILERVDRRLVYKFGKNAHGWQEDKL
The gist of the method: as §1

The target in experiment [13] is T10, SPDEF (Homo sapiens, UniProt O95238 1-335).
T10 sequence: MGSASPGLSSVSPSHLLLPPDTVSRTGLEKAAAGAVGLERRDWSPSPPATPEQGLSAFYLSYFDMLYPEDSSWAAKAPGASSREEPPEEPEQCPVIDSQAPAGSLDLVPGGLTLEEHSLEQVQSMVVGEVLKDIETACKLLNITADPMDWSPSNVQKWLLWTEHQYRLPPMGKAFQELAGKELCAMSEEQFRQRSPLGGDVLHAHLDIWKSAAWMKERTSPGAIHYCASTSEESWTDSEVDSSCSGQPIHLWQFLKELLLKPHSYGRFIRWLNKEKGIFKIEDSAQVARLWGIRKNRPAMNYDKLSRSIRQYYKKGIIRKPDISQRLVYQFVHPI
The gist of the method: as §1

Experiment [14] deals with T11, FEV (Homo sapiens, UniProt Q99581 1-238).
T11 sequence: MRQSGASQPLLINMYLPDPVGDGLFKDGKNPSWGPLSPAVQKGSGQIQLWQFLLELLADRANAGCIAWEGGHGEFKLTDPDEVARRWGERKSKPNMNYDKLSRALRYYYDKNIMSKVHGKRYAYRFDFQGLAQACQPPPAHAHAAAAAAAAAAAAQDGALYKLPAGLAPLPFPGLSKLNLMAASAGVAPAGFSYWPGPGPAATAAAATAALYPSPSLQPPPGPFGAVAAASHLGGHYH
The gist of the method: as §1

SPIB, sequence (Q01892 whole entry): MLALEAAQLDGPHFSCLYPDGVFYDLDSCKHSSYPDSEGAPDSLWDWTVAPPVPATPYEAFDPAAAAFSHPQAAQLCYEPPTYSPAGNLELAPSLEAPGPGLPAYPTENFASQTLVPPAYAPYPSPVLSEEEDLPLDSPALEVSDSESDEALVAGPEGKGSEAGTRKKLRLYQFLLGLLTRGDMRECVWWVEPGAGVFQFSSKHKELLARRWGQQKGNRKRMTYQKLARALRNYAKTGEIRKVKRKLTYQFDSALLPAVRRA
ETV1, sequence (P50549 whole entry): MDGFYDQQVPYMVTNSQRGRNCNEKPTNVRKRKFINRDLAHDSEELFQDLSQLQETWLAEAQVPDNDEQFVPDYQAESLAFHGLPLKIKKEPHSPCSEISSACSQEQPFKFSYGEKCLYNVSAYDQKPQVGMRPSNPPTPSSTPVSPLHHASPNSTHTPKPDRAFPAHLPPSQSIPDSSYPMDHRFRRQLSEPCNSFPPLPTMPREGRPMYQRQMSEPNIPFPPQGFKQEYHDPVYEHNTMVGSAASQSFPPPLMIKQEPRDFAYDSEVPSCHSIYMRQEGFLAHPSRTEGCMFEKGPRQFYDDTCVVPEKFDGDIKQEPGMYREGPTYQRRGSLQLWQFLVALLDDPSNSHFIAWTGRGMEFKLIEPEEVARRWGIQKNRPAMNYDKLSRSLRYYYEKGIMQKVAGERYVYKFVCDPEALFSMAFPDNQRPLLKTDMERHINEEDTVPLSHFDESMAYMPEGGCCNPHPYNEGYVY

Regarding AGTTCA, the binding signal in [1] is 1.01 fold enrichment (6-mer frequency, TF over GST control); in experiment [2] it was 1.04 fold enrichment (6-mer frequency, TF over GST control); in experiment [3] it was 1 fold enrichment (6-mer frequency, TF over GST control).

Regarding CGCGGT, the binding signal in experiment [4] is 1.03 fold enrichment (6-mer frequency, TF over GST control).

As for GCTGTC, the binding signal in experiment [5] is 1 fold enrichment (6-mer frequency, TF over GST control); in [6], 1.03 fold enrichment (6-mer frequency, TF over GST control).

In the case of GAACAG, the binding signal is 1.02 fold enrichment (6-mer frequency, TF over GST control) in experiment [7]; 1.03 fold enrichment (6-mer frequency, TF over GST control) in experiment [5]; 1.03 fold enrichment (6-mer frequency, TF over GST control) in experiment [8]; 1 fold enrichment (6-mer frequency, TF over GST control) in [9]; 1.05 fold enrichment (6-mer frequency, TF over GST control) in experiment [10].

With AGCGCA, the binding signal in experiment [2] was 1.01 fold enrichment (6-mer frequency, TF over GST control).

Regarding GGTTGC, the binding signal in [8] was 1 fold enrichment (6-mer frequency, TF over GST control); in experiment [2] it was 1.01 fold enrichment (6-mer frequency, TF over GST control).

As to GTATAG, in experiment [2], the binding signal is 1 fold enrichment (6-mer frequency, TF over GST control).

On to GGGCTG, for which the binding signal is 1.03 fold enrichment (6-mer frequency, TF over GST control) in experiment [11]; 1.03 fold enrichment (6-mer frequency, TF over GST control) in experiment [6]; 1.03 fold enrichment (6-mer frequency, TF over GST control) in [2]; 1.05 fold enrichment (6-mer frequency, TF over GST control) in experiment [9].

As for GACGAA, the binding signal in experiment [6] is 1.01 fold enrichment (6-mer frequency, TF over GST control).

Consider CGGTAA, for which the binding signal is 1.01 fold enrichment (6-mer frequency, TF over GST control) in experiment [5] and 1.05 fold enrichment (6-mer frequency, TF over GST control) in [12].

Regarding GCAACG, the binding signal in [11] is 1.03 fold enrichment (6-mer frequency, TF over GST control); in experiment [7], 1 fold enrichment (6-mer frequency, TF over GST control); in experiment [6], 1.01 fold enrichment (6-mer frequency, TF over GST control).

For AGCACC, the binding signal in experiment [6] was 1.03 fold enrichment (6-mer frequency, TF over GST control); in experiment [2], 1.04 fold enrichment (6-mer frequency, TF over GST control).

With ATAGAG, the binding signal in [6] was 1.01 fold enrichment (6-mer frequency, TF over GST control).

For TCGCCA, the binding signal in experiment [11] was 1 fold enrichment (6-mer frequency, TF over GST control); in experiment [2], 1.01 fold enrichment (6-mer frequency, TF over GST control).

For GATGTG, the binding signal in [13] was 1.18 fold enrichment (6-mer frequency, TF over GST control); in experiment [10] it was 1.01 fold enrichment (6-mer frequency, TF over GST control).

Regarding TGGGCC, the binding signal in [6] was 1.03 fold enrichment (6-mer frequency, TF over GST control).

CGGTAC: the binding signal was 1.06 fold enrichment (6-mer frequency, TF over GST control) in experiment [8]; 1.05 fold enrichment (6-mer frequency, TF over GST control) in [14]; 1.01 fold enrichment (6-mer frequency, TF over GST control) in [4]; 1.07 fold enrichment (6-mer frequency, TF over GST control) in experiment [13]; 1.02 fold enrichment (6-mer frequency, TF over GST control) in experiment [12].

For CCTGTC, the binding signal is 1.01 fold enrichment (6-mer frequency, TF over GST control) in [7] and 1.03 fold enrichment (6-mer frequency, TF over GST control) in experiment [9].

These data come from PMC7862700, “An all-to-all approach to the identification of sequence-specific readers for epigenetic DNA modifications on cytosine”.
